High-throughput results from PubChem.
NPC1 prom act: NPC1 promoter activation; Huh7 NPC1 promoter luciferase reporter, 24 h; hit rate 2.4% among 320,000; AID 485313; Potency, µM (titrated, usually from 9.22 µM), hits mostly activators; note: nearly all actives have a fitted effect of over 60% in size
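Cells: Huh7 expressing luciferase under the NPC1 promoter, 1500/well. Seeded 2 h, compound added, incubated 24 h at 37 °C. Luciferase reagent, 10 min ambient, then luminescence.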
ELG1 repair inh: inhibitors of ELG1-dependent DNA repair in HEK293T cells; Potency, µM (top dose mostly 46.1 µM), usual class: inhibitors; HEK293T ELG1-luciferase reporter, luminescence, 16 h; DNA damage induced by 5-fluorouridine; hit rate 2.3% among 330,000; AID 504467; note: nearly all actives have a fitted effect of over 55% in size
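In this reporter screen, reduction of luminescence relative to DMSO vehicle indicated activity. Compounds and 5-fluorouridine were added together to 2,000 cells per well, incubated for 16 hr at 37 °C, then developed with ONE-Glo.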
Rab9 promoter act: activators of Rab9 promoter; Huh7 Rab9 promoter-luciferase reporter, luminescence, 24 h; Potency, µM (titrated, usually from 9.22 µM), actives largely listed as activators; hit rate 2.8% among 320,000; AID 485297; note: nearly all actives have a fitted effect of over 60% in size
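Cells were plated at 1500 per well in reduced-serum medium with 10% FBS and left 2 h. Compound in DMSO was then added for 24 h at 37 °C. Reporter signal was read by luminescence after 10 min with luciferase detection reagent.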
FLuc modulator: inhibits or activates purified firefly luciferase, miR-21 counter-screen. AID 588342. hit rate 6.9% among 360,000. P08659. Potency, µM (series often up to 57.5 µM), hits mostly inhibitors. purified FLuc, Km substrates, luminescence inhibition; note: nearly all actives have a fitted effect of over 55% in size
Target sequence (P08659 whole entry, looked up): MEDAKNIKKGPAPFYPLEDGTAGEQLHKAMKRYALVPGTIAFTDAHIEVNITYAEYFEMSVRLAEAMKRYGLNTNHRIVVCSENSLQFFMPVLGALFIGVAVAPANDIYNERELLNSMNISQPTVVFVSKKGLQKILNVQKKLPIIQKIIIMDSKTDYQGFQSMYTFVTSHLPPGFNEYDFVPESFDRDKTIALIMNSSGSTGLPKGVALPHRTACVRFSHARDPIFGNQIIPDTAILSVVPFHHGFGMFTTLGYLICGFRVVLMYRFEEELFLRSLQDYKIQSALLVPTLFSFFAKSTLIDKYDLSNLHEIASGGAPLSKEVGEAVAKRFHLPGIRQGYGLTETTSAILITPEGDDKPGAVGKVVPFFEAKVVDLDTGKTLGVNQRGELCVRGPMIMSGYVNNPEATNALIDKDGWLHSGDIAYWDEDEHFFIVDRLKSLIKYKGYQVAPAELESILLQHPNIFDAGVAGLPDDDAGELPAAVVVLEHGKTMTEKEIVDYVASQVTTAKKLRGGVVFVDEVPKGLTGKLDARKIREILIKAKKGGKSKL
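Purified P. pyralis luciferase, 10 nM final, with Km-level 10 uM D-luciferin and 10 uM ATP in 50 mM Tris acetate pH 7.5, 10 mM Mg acetate, 0.01% Tween-20, 0.05% BSA; 6-point qHTS titration about 60 µM downward; luminescence read.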
ELG1 genotox: inducers of genotoxicity in HEK293T ELG1-luciferase cells; HEK293T ELG1-luciferase reporter, luminescence, 16 h; Potency, µM (highest dose often 46 µM), hits mostly activators; hit rate 1.3% among 330,000; AID 504466; note: nearly all actives have a fitted effect of over 60% in size
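ELG1-luciferase HEK293T cells, 2,000/well; compound pinned in; 16 hr, 37 °C, 5% CO2; ONE-Glo, 30 min RT; luminescence on CCD imager.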
SMN2 splice up: SMN2 splice variant enhancement. HEK293 SMN2-luciferase splicing reporter, luminescence, 30-36 h. Potency, µM (highest dose often 46.1 µM), usual class: activators. hit rate 2.8% among 210,000; note: nearly all actives have a fitted effect of over 55% in size
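HEK293 cells carry an SMN2 minigene-luciferase reporter in which exon 7 inclusion puts luciferase in frame. Cells were seeded at 2000 cells/well, attached for 10-12 hours, then exposed to compounds for 30-36 hours at 37C before ONE-Glo luminescence.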
Each line names hits and unclear results; the compound was inactive in the other large screens. An excerpt weighted towards active compounds, which were near 9.2% of everything screened. Calls come from the whole dose curve; as a rule, active = well fitted curve in the direction sought with a large enough effect; inconclusive = small, poorly fitted or top-dose-only effect, or another doubt; inactive = no such curve, though single readings can be large; an effect the other way counts as inactive or inconclusive.

COc1ccccc1OCCn1c(COc2cc(C)ccc2C)nc2ccccc21	none (no result: NPC1 prom act, ELG1 repair inh, Rab9 promoter act, ELG1 genotox)
CCOc1ccc2ccccc2c1/C=N\NC(=O)c1ccc([N+](=O)[O-])cc1	ELG1 repair inh inconclusive, FLuc modulator 9.53µM (no result: SMN2 splice up)
O=C(NC1=NCCS1)c1ccccc1	ELG1 repair inh inconclusive (no result: SMN2 splice up)
Cc1cc(C)cc(NC(=O)Cc2noc3ccccc23)c1	none (no result: NPC1 prom act, ELG1 repair inh, Rab9 promoter act, ELG1 genotox, SMN2 splice up)
O=C(Nc1ccc2nc(-c3ccc(Br)o3)[nH]c2c1)c1cccs1	FLuc modulator 4.26µM
Cc1ccc(C)n1-c1ccc(N2CCOCC2)nc1	ELG1 genotox inconclusive, SMN2 splice up 14µM
CCC(=O)Oc1ccc(-c2cnc3ccccc3n2)cc1	NPC1 prom act inconclusive, ELG1 repair inh inconclusive, Rab9 promoter act inconclusive, FLuc modulator 0.3µM, ELG1 genotox inconclusive, SMN2 splice up inconclusive
COc1cccc(OC)c1C(=O)NC(=S)Nc1cc(-c2nc3ccccc3[nH]2)ccc1Cl	ELG1 repair inh 8.2µM, FLuc modulator inconclusive
CC(=O)Nc1ccc(Oc2ccc3nc(C)[nH]c3c2)cc1	none
Cc1[nH]c2ccccc2c1C(=O)C(=O)N1CCOCC1	none (no result: SMN2 splice up)
COc1ccc(N=c2cc(-c3ccc(OC)cc3)oc3ccccc23)cc1	ELG1 repair inh 23µM
Cc1cc(C)c(C)c(S(=O)(=O)N2CCC(C(=O)N3CC(C)CC(C)C3)CC2)c1C (stereo not drawn)	ELG1 repair inh inconclusive (no result: SMN2 splice up)
COc1cccc(C(=O)Nc2nc3ccccc3[nH]2)c1	NPC1 prom act 0.56µM, ELG1 repair inh inconclusive, Rab9 promoter act 0.71µM, FLuc modulator 0.76µM, ELG1 genotox 0.37µM, SMN2 splice up inconclusive
N=C1C(c2nc3ccccc3[nH]2)=C(O)CN1C1CCCCC1	NPC1 prom act 3.2µM, ELG1 repair inh inconclusive, Rab9 promoter act 2µM, FLuc modulator inconclusive, ELG1 genotox inconclusive (no result: SMN2 splice up)
O=C(NNC1=NS(=O)(=O)c2ccccc21)c1ccc([N+](=O)[O-])cc1	NPC1 prom act inconclusive, FLuc modulator 1.5µM (no result: SMN2 splice up)
CC(=O)c1cccc(NC(=O)Cn2c(C)c3cnn(-c4ccccc4)c(=O)c3c2C)c1	none (no result: NPC1 prom act, ELG1 repair inh, Rab9 promoter act, ELG1 genotox)
COc1ccc(/C=N/NC(=O)c2nn(-c3ccccc3)c(=O)c3c(N)scc23)cc1	ELG1 repair inh inconclusive, FLuc modulator 9.5µM
C[C@@H]1OC(OC2C(OC3CC[C@@]4(C)C5CC=C6C7CC(C)(C)CC[C@@]7(C(=O)O)CCC6(C)C5(C)CCC4[C@]3(C)CO)OCC(O)C2O)C(O)C(O)C1O (stereo partly drawn)	none (no result: NPC1 prom act, ELG1 repair inh, Rab9 promoter act, FLuc modulator, ELG1 genotox)
COc1ccccc1N1CCN(C(=O)c2ccc(-c3ccc(Cl)cc3)o2)CC1	ELG1 repair inh inconclusive, FLuc modulator inconclusive (no result: SMN2 splice up)
Cc1cccc(OCCCCn2c(C3CC(=O)N(c4ccccc4Cl)C3)nc3ccccc32)c1 (stereo not drawn)	none (no result: NPC1 prom act, ELG1 repair inh, Rab9 promoter act, ELG1 genotox)
CCCCOc1ncnc2c1[nH]c1ccc(F)cc12	ELG1 repair inh inconclusive, FLuc modulator 2.7µM
COc1ccc(C(=O)C(CCC(CNC(C)(C)C)C(=O)c2ccc(OC)cc2)CNC(C)(C)C)cc1 (stereo not drawn)	ELG1 repair inh 8.2µM
Oc1ccc(-c2nccc(-c3ccc(Cl)cc3)n2)cc1	ELG1 repair inh inconclusive, FLuc modulator 17µM, ELG1 genotox inconclusive
Cc1cc(NC(=O)C(C)Oc2ccc(Cl)cc2Cl)no1 (stereo not drawn)	ELG1 repair inh inconclusive, FLuc modulator 24µM (no result: SMN2 splice up)
Cn1ncc([N+](=O)[O-])c1C(=O)Nc1ccc(Cl)cc1	none (no result: SMN2 splice up)
O=C1N[C@@H](Cc2ccccc2)COC(=O)[C@@H](Cc2ccc(F)cc2)CC/C=C/C[C@@H]1CC(=O)N(CCO)Cc1ccccc1	ELG1 repair inh inconclusive (no result: NPC1 prom act, Rab9 promoter act, FLuc modulator, SMN2 splice up)
CCOC(=O)C1=C(CN2CCN(c3cccc(Cl)c3)CC2)NC(=O)NC1c1ccc(Cl)cc1 (stereo not drawn)	none (no result: NPC1 prom act, ELG1 repair inh, Rab9 promoter act, ELG1 genotox)
CCOc1ccc(N2CC(NC(=O)C3CCCCC3)CC2=O)cc1 (stereo not drawn)	none (no result: NPC1 prom act, ELG1 repair inh, Rab9 promoter act, ELG1 genotox, SMN2 splice up)
Cc1cc(C)c2nc(N3CCC(C(=O)N4CCN(C(=O)c5ccco5)CC4)CC3)sc2c1	ELG1 repair inh 16µM, FLuc modulator inconclusive
CCN(C[C@H]1N[C@@](CC)(C(=O)OC)[C@H]2C(=O)N(C)C(=O)[C@@H]12)C(=O)NC(C)C	none (no result: NPC1 prom act, Rab9 promoter act, FLuc modulator, SMN2 splice up)
COc1ccc2c(N)c(C(=O)NN)[nH]c2c1	FLuc modulator 17µM (no result: SMN2 splice up)
